Hits are enriched below; roughly 4.3% of the tested compounds scored in any of these assays.
CF NFkB inh: inhibitors of PAF-induced NF-kB signaling, primary screen, cell-based, GFP fluorescence, uHTS; KKLEB NF-kB-GFP reporter, GFP fluorescence overnight; inhibition, % at 5 µM; hit rate 0.86% among 360,000;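 active means at least 50% inhibition at 5 µM, scaled per plate between neutral and stimulator controls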;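 further: PAF is a Pseudomonas aeruginosa culture filtrate used as stimulus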
KKLEB tox: cytotoxicity in KKLEB CF airway cells, primary screen, cytotoxicity control for CF NF-kB inhibitor project, cell-based, uHTS, fluorescence assay plates. KKLEB CF airway cells viability, ATPlite luminescence, overnight; active compounds read low; cells stimulated with P. aeruginosa culture filtrate. activity change (cytotoxicity), % at 5 µM. hit rate 0.36% among 360,000. AID 602141, 2011;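 active means corrected activity change at or below -50% at 5 µM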
MITF TRPM1 inh: inhibitors of MITF-dependent TRPM1 promoter reporter, primary screen, cell-based, SK-MEL-5, single point, luciferase; SK-MEL-5 TRPM1 promoter luciferase, 24 h; inhibition, % at 12.5 µM; hit rate 0.83% among 330,000;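 active means mean inhibition across replicates of 60% or more, whatever share of single replicates reaches that level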
HIF-2a block: HIF-2a reporter inhibitors, primary screen, luminescence, 786-0 RCC cells. 786-0 RCC cells HIF-2a reporter, luciferase luminescence, overnight. inhibition, % at 18.8 µM. hit rate 0.72% among 360,000;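 active means inhibition of the luminescence signal of 40% or more relative to plate controls, in a single-dose primary screen at 18.75 µM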
CHOP inh: inhibitors of CHOP promoter induction, primary screen, cell-based, unfolded protein response, luciferase reporter; hit rate 3.8% among 220,000; AID 2732, 2010; inhibition, % at 10 µM; CHO-K1 CHOP-promoter luciferase, tunicamycin-induced, 15-18 h;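 active means compounds that reduced the stress-induced luciferase reporter signal by more than about 70% of percent inhibition, limit read from the data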
Peg3 prom inh: Peg3 promoter-driven luciferase inhibitors, primary screen, cell-based, HeLa, luciferase luminescence | HeLa PEG-Prom luciferase reporter, overnight | inhibition, % at 20 µM | hit rate 1.7% among 360,000;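 active means inhibition of at least 50% at 20 µM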
Each line names hits and unclear results; the compound was inactive in the other large screens; ! = not active in a repeat.

CCCCCCC(=O)NNC(=O)c1c(O)c2ccccc2n(CC)c1=O	CHOP inh 93
Cc1cccc(NCC(=O)N/N=C/c2cccc(Br)c2)c1	CHOP inh 84
O=C(CSc1nc2ccccc2c(=O)n1-c1ccc(Cl)cc1)c1ccco1	CHOP inh 74
CCCCCCCCCCCCC/C=C/[C@@H](O)[C@@H](N)CO	Peg3 prom inh 55.3 (no result: CHOP inh)
CCOc1ccc(-n2c(C)c(C(C)=O)c3cc(OCC(N)=O)ccc32)cc1	none
CCN(C(=O)COC(=O)CCc1ccccc1)c1ccccc1	none (no result: CHOP inh)
Cc1ccc(-c2nnn(CC(=O)N(c3ccccc3)C(C(=O)NC3CCCC3)c3ccco3)n2)o1 (configuration not stated)	CHOP inh 93.5
COc1cccc(/C=N/Nc2ncnc3scc(-c4ccccc4)c23)c1O	MITF TRPM1 inh 70, CHOP inh 75, Peg3 prom inh 60
CC(C)Cn1c(SCC(=O)NC(=O)Nc2ccc3c(c2)OCCO3)nc2ccccc2c1=O	CHOP inh 70
Cc1ccc(NC(=O)CSc2nc3c([nH]c4ccccc43)c(=O)n2C)cc1	Peg3 prom inh 54 (no result: MITF TRPM1 inh)
CC12CCC3c4ccc(OCC(=O)O)cc4CCC3C1CCC2=O (configuration not stated)	none (no result: CHOP inh)
Cc1ccc(S(=O)(=O)N2CCN(C(=O)CCC(=O)NCc3ccc(F)cc3)CC2)cc1	none
COCCOc1ccc(C(F)(F)F)cc1Nc1nc2ccccc2o1	CHOP inh 88
O=C(Nc1ccc(Br)cc1)c1ccc(N2C(=O)C3CC=C(Cl)CC3C2=O)cc1 (configuration not stated)	CHOP inh 77
C[C@H](CO)N1C[C@H](C)[C@H](CN(C)C(=O)Nc2cccc(Oc3ccccn3)c2)OCc2cnnn2CCCC1=O	none (no result: MITF TRPM1 inh, CHOP inh)
COc1cccc(C(=O)c2c(-c3ccccc3)ncc3cc(OC)c(OC)cc23)c1	none (no result: CHOP inh)
Cc1c(O)cccc1C(=O)N[C@@H](CSc1ccccc1)[C@H](O)CN1C[C@H]2CCCC[C@H]2C[C@H]1C(=O)NC(C)(C)C	Peg3 prom inh 77! (no result: CHOP inh)
O=C(NC1CCCCC1)C(C1CC1)n1c(=O)c(-c2cc3ccccc3[nH]2)nc2ccccc21 (configuration not stated)	none (no result: CF NFkB inh, KKLEB tox, MITF TRPM1 inh, CHOP inh, Peg3 prom inh)
O=C(Nc1ccccc1)c1nc[nH]c1C(=O)NCCNC(=O)c1[nH]cnc1C(=O)Nc1ccccc1	CF NFkB inh 66 (no result: CHOP inh)
Cc1ccc(C(C)C)cc1NC(=O)Nc1ccc([N+](=O)[O-])cc1	CHOP inh 106
COc1cc(/C=N\Nc2ccc([N+](=O)[O-])cc2)ccc1OCC(=O)Nc1ccc(C)c(C)c1	CHOP inh 78.0
COc1cc(OC)nc(Oc2cc(C=O)ccc2OC)n1	none (no result: CHOP inh)
C/C(=N\NC(=O)c1nnn(-c2nonc2N)c1CN1CCC(C)CC1)c1ccc(Br)cc1	none (no result: MITF TRPM1 inh, CHOP inh)
O=S(Cc1ccccc1)CC(O)(c1ccc(Cl)cc1)c1ccc(Cl)cc1 (configuration not stated)	CHOP inh 85
Cc1cc(C(=O)OCC(=O)c2ccc(Br)s2)c(C)o1	CHOP inh 78.7 (no result: CF NFkB inh, KKLEB tox, MITF TRPM1 inh, HIF-2a block, Peg3 prom inh)
CCN=C1SC(C(=O)Nc2ccc(Cl)c(Cl)c2)CC(=O)N1CC (configuration not stated)	CHOP inh 73.6
CCOC(=O)c1c(C)n(C(=O)c2ccco2)c(=O)n1C(=O)c1ccco1	CHOP inh 85
Cc1cccc(-c2noc(CN(C(=O)CCc3ccccc3)C(C)C)n2)c1	CHOP inh 70
CN1CCN(C(=S)C(=O)Nc2ccc(Br)cc2)CC1	none
CCOC(=O)C1CCN(C(=O)Cn2ncc3c([nH]c4ccccc43)c2=O)CC1	none (no result: CHOP inh)
CN(C)/C=C(/C#N)C(=O)c1cccc(Oc2ccc(C(C)(C)C)cc2)c1	CHOP inh 93
O=Cc1cc(OCc2ccccc2)ccc1[B-](F)(F)F	none (no result: CHOP inh)
O=C(CSc1nnnn1-c1ccc2c(c1)OCCO2)Nc1nc2c(s1)CCCC2	CHOP inh 87
Cc1ccc2[nH]cc(C(=O)CN3CCN(C)CC3)c2c1	none
O=C(/C=C/c1c[nH]c2ccccc12)c1cccc2ccccc12	CHOP inh 87
